{"source": "the supplement of paper PMC9023506", "note": "Counter-ions that a name gives are not always drawn."}
{"test_system": "Danio rerio larvae (5 dpf)", "assay": "optomotor response to blue moving lines, difference vs DMSO (percentage points (treated minus DMSO)); higher = more of the behaviour than the DMSO vehicle control", "conditions": "10 µM; exposure time: 3 h pre-incubation + 3 h imaging", "description": "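5-dpf wild-type zebrafish larvae were imaged in 96-well plates. They were treated with 190 Tocris FDA-approved drugs at 10 µM (1 µl/ml DMSO) for 3 h before and 3 h during imaging at 28.5 °C, 48 larvae per drug. Automated image analysis gave % time moving and optomotor responses. Values are drug group mean minus DMSO vehicle mean (n=844), in percentage points, for 10 behaviours.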"}
{"smiles": "COCCCOc1cc(C[C@@H](C[C@H](N)[C@@H](O)C[C@H](C(=O)NCC(C)(C)C(N)=O)C(C)C)C(C)C)ccc1OC", "note": "[Aliskiren hemifumarate]", "optomotor response to blue moving lines": -5.15}
{"smiles": "C[C@H]1O[C@H](O[C@H]2[C@H](O)[C@@H](O)[C@@H](O[C@H]3[C@H](O)[C@@H](O)C(O)O[C@@H]3CO)O[C@@H]2CO)[C@H](O)[C@@H](O)[C@@H]1N[C@H]1C=C(CO)[C@@H](O)[C@H](O)[C@H]1O", "note": "(stereo not given in full) [Acarbose]", "optomotor response to blue moving lines": 15.5}
{"smiles": "CCOC(=O)C1=C(COCCN)NC(C)=C(C(=O)OC)C1c1ccccc1Cl", "note": "(stereo not given) [Amlodipine besylate]", "optomotor response to blue moving lines": 6.74}
{"smiles": "CCc1ccc(CCOc2ccc(CC3SC(=O)NC3=O)cc2)nc1", "note": "(stereo not given) [Pioglitazone hydrochloride]", "optomotor response to blue moving lines": -1.78}
{"smiles": "O=c1n(CCCN2CCN(c3cccc(Cl)c3)CC2)nc2ccccn12", "note": "[Trazodone hydrochloride]", "optomotor response to blue moving lines": 6.49}
{"smiles": "N[C@@H]1[C@H]2CN(c3nc4c(cc3F)c(=O)c(C(=O)O)cn4-c3ccc(F)cc3F)C[C@@H]12", "note": "[Trovafloxacin mesylate]", "optomotor response to blue moving lines": 14.1}
{"smiles": "CCOC(=O)[C@H](CCc1ccccc1)N[C@H]1CCc2ccccc2N(CC(=O)O)C1=O", "note": "[Benazepril hydrochloride]", "optomotor response to blue moving lines": 5.7}
{"smiles": "CCN(Cc1ccncc1)C(=O)C(CO)c1ccccc1", "note": "(stereo not given) [Tropicamide]", "optomotor response to blue moving lines": 0.00192}
{"smiles": "CCCc1nn(C)c2c(=O)[nH]c(-c3cc(S(=O)(=O)N4CCN(C)CC4)ccc3OCC)nc12", "note": "[Sildenafil citrate]", "optomotor response to blue moving lines": 8.78}
{"smiles": "NC(=O)c1ncn([C@@H]2O[C@H](CO)[C@@H](O)[C@H]2O)n1", "note": "[Ribavirin]", "optomotor response to blue moving lines": 9.25}
{"smiles": "O=C(O[C@@H]1C[C@@H]2C[C@H]3C[C@H](C1)N2CC3=O)c1c[nH]c2ccccc12", "note": "[Dolasetron mesylate]", "optomotor response to blue moving lines": 0.622}
{"smiles": "O=C(c1ccc(OCCN2CCCCC2)cc1)c1c(-c2ccc(O)cc2)sc2cc(O)ccc12", "note": "[Raloxifene hydrochloride]", "optomotor response to blue moving lines": -2.86}
{"smiles": "CCCCNc1cc(C(=O)O)cc(S(N)(=O)=O)c1Oc1ccccc1", "note": "[Bumetanide]", "optomotor response to blue moving lines": 3.8}
{"smiles": "COc1cc2nccc(Oc3ccc(NC(=O)C4(C(=O)Nc5ccc(F)cc5)CC4)cc3)c2cc1OC", "optomotor response to blue moving lines": -8.79}
{"smiles": "CCCCCCCCc1ccc(CCC(N)(CO)CO)cc1", "optomotor response to blue moving lines": -1.76}
{"smiles": "CN1CC(=O)N2[C@H](c3ccc4c(c3)OCO4)c3[nH]c4ccccc4c3C[C@@H]2C1=O", "note": "[Tadalafil]", "optomotor response to blue moving lines": -3.81}
{"smiles": "C#C[C@]1(O)CC[C@H]2[C@@H]3CCC4=CC(=O)CC[C@@H]4[C@H]3CC[C@@]21CC", "note": "[Levonorgestrel]", "optomotor response to blue moving lines": 19.5}
{"smiles": "C[C@H](Cc1cc2c(c(C(N)=O)c1)N(CCCO)CC2)NCCOc1ccccc1OCC(F)(F)F", "note": "[Silodosin]", "optomotor response to blue moving lines": 15.7}
{"smiles": "Cc1nc(-c2ccc(OCC(C)C)c(C#N)c2)sc1C(=O)O", "note": "[Febuxostat]", "optomotor response to blue moving lines": -7.14}
{"smiles": "CCCC1O[C@@H]2C[C@H]3[C@@H]4CCC5=CC(=O)C=C[C@]5(C)[C@H]4[C@@H](O)C[C@]3(C)[C@]2(C(=O)CO)O1", "note": "(stereo not given in full) [Budesonide]", "optomotor response to blue moving lines": 2.29}
{"smiles": "CC[C@H](C)C(=O)O[C@H]1C[C@@H](C)C=C2C=C[C@H](C)[C@H](CC[C@@H]3C[C@@H](O)CC(=O)O3)[C@H]21", "note": "[Lovastatin]", "optomotor response to blue moving lines": 8.37}
{"smiles": "O=C1CCc2ccc(OCCCCN3CCN(c4cccc(Cl)c4Cl)CC3)cc2N1", "note": "[Aripiprazole]", "optomotor response to blue moving lines": -0.0385}
{"smiles": "Cc1c(-c2ccc(O)cc2)n(Cc2ccc(OCCN3CCCCCC3)cc2)c2ccc(O)cc12", "note": "[Bazedoxifene acetate]", "optomotor response to blue moving lines": 1.43}
{"smiles": "CC(C)c1nc(CN(C)C(=O)N[C@H](C(=O)N[C@@H](Cc2ccccc2)C[C@H](O)[C@H](Cc2ccccc2)NC(=O)OCc2cncs2)C(C)C)cs1", "note": "[Ritonavir]", "optomotor response to blue moving lines": -11.8}
{"smiles": "CN/C(=N\\CCSCc1nc[nH]c1C)NC#N", "note": "[Cimetidine]", "optomotor response to blue moving lines": 4.9}
{"smiles": "CCOc1cc(CC(=O)N[C@@H](CC(C)C)c2ccccc2N2CCCCC2)ccc1C(=O)O", "note": "[Repaglinide]", "optomotor response to blue moving lines": -2.55}
{"smiles": "CC#C[C@]1(O)CC[C@H]2[C@@H]3CCC4=CC(=O)CCC4=C3[C@@H](c3ccc(N(C)C)cc3)C[C@@]21C", "note": "[Mifepristone]", "optomotor response to blue moving lines": 11}
{"smiles": "N#Cc1ccc(C(c2ccc(C#N)cc2)n2cncn2)cc1", "note": "[Letrozole]", "optomotor response to blue moving lines": 2.11}
{"smiles": "C/C(O)=C(\\C#N)C(=O)Nc1ccc(C(F)(F)F)cc1", "note": "[Teriflunomide]", "optomotor response to blue moving lines": -8.25}
{"smiles": "CCOc1nc2cccc(C(=O)O)c2n1Cc1ccc(-c2ccccc2-c2noc(=O)[nH]2)cc1", "note": "[Azilsartan]", "optomotor response to blue moving lines": 7.48}
{"smiles": "CCCCCCCN(CC)CCCC(O)c1ccc(NS(C)(=O)=O)cc1", "note": "(stereo not given) [Ibutilide hemifumarate]", "optomotor response to blue moving lines": 12.1}
{"smiles": "CC(C)c1ccc2oc3nc(N)c(C(=O)O)cc3c(=O)c2c1", "note": "[Amlexanox]", "optomotor response to blue moving lines": 5.97}
{"smiles": "Nc1ncn([C@@H]2O[C@H](CO)[C@@H](O)[C@H]2O)c(=O)n1", "note": "[5-Azacytidine]", "optomotor response to blue moving lines": 8.76}
{"smiles": "C[C@@H](O[C@H]1OCCN(Cc2n[nH]c(=O)[nH]2)[C@H]1c1ccc(F)cc1)c1cc(C(F)(F)F)cc(C(F)(F)F)c1", "note": "[Aprepitant]", "optomotor response to blue moving lines": 4.96}
{"smiles": "C[C@@H]1C[C@H]2[C@@H]3CCC4=CC(=O)C=C[C@]4(C)[C@@]3(F)[C@@H](O)C[C@]2(C)[C@@]1(O)C(=O)CO", "note": "[Dexamethasone]", "optomotor response to blue moving lines": 2.76}
{"smiles": "CC(C)[C@H]1CC[C@H](C(=O)N[C@H](Cc2ccccc2)C(=O)O)CC1", "note": "[Nateglinide]", "optomotor response to blue moving lines": 11.9}
{"smiles": "Nc1cc(N2CCCCC2)nc(N)[n+]1[O-]", "note": "[Minoxidil]", "optomotor response to blue moving lines": -6.76}
{"smiles": "CC1(C)O[C@@H]2[C@@H](CO[C@@]3(COS(N)(=O)=O)OC(C)(C)O[C@@H]23)O1", "note": "[Topiramate]", "optomotor response to blue moving lines": -3.75}
{"smiles": "COc1ccccc1OCC(O)CN1CCN(CC(=O)Nc2c(C)cccc2C)CC1", "note": "(stereo not given) [Ranolazine dihydrochloride]", "optomotor response to blue moving lines": 13.8}
{"smiles": "O=C1CCc2cc(OCCCCc3nnnn3C3CCCCC3)ccc2N1", "note": "[Cilostazol]", "optomotor response to blue moving lines": 6.53}
